Measurements published in PubChem BioAssay (NCATS).
Results filed as inconclusive are left out. A number with no mark means an inactive call. Activity calls are given as the source filed them. Calls come from the whole dose curve; as a rule, active = well fitted cell-killing curve with a large enough effect; inconclusive = small, poorly fitted or top-dose-only effect; inactive = no such curve, though single readings can be large or run the other way.

Experiment: Cell Viability - LYMP2-001 (AID 921);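 note: 0% = DMSO only and full inhibition = tetraoctylammonium bromide control wells; nearly all actives have a fitted effect of over 70% in size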
Conditions: LYMP2-001 lymphoblastoid cell viability; series mostly up to 92.2 µM; activity change, negative = cytotoxic: at the top concentration
Excerpt: NIH Chemical Genomics Center [NCGC]
NIH Molecular Libraries Screening Centers Network [MLSCN]
National Institutes of Environmental Health Sciences [NIEHS]
National Toxicology Program [NTP]
We have developed a 1536-well cell-based assay for quantitative high throughput screening (qHTS) against a number of cell lines to determine in vitro cytotoxicity of small molecules. This particular assay uses a human lymphoblastoid cell line (LYMP2-001) purchased from Coriell Institute for Medical Research.
NCGC Assay Protocol Summary:
The CellTiter-Glo luminescent cell viability assay (Promega) is a homogeneous method to measure the number of viable cells in culture. The end point readout of this assay is based on quantitation of intracellular ATP, an indicator of metabolic activity, using the luciferase reaction. Luciferase catalyzes the oxidation of beetle Luciferin to oxyluciferin and light in the presence of ATP. The luminescent signal is proportional to amount of ATP present.
Using the CellTiter-Glo luminescent cell viability assay, the amount of cellular ATP was measured in the lymphoblastoid cell line with complete culture medium following compound treatment for 24 hours. The assay was performed in opaque white Kalypsys 1536-well plates. In the screen, tetraoctylammonium bromide was used as positive control. Library compounds were measured for their ability to cause acute toxicity in the cell line, as reflected by a decrease in intracellular ATP levels, in a concentration-dependent manner. […] AC50 values were determined from concentration-response data modeled with the standard Hill equation.
qHTS protocol for CellTiter Glo lymphoblastoid cellular assay
[Step] [Parameter] [Value] [Description]
1. Reagent; 5 uL; 2500 lymphoblastoid cells/well
2. Time; 5 hr; 37 C incubation
4. Controls; 23 nL; Tetraoctylammonium bromide 6.4pM to 92 uM
5. Time; 24 hr; 37 C incubation
6. Reagent; 5 uL; CellTiter Glo reagent
7. Time; 30 min; Room Temperature
8. Detection; Luminescence; Viewlux plate reader
Keywords: cell viability, cytotoxicity, lymphoblastoid cell line, luminescence, NTPHTS, NTPHTS_NCGC, NIEHS, DSSTox, MLSMR, MLSCN, NIH Roadmap, qHTS, NCGC

Question: With `O=c1c(-c2ccc(O)cc2)coc2cc(O)cc(O)c12` as the compound, how does the “activity change, negative = cytotoxic” value read?
Answer: 2.35%

Question: For `COc1ccc2[nH]cc(CCNC(C)=O)c2c1`, which “activity change, negative = cytotoxic” value is on record?
Answer: 23.4%

Question: For `N[C@@H](Cc1c[nH]c2ccc(O)cc12)C(=O)O`, which “activity change, negative = cytotoxic” value is on record?
Answer: -34%

Question: For `CC(C)C(=O)Nc1ccc([N+](=O)[O-])c(C(F)(F)F)c1`, which “activity change, negative = cytotoxic” value is on record?
Answer: -17.6%

Question: Which “activity change, negative = cytotoxic” value does the source give for `Cc1cn([C@H]2C[C@H](N=[N+]=[N-])[C@@H](CO)O2)c(=O)[nH]c1=O` here?
Answer: 2.61%

Question: With `Nc1c2c(nc3ccccc13)CCCC2` as the compound, how does the “activity change, negative = cytotoxic” value read?
Answer: -21.3%

Question: For `Nc1ccn([C@H]2CC[C@@H](CO)O2)c(=O)n1`, which “activity change, negative = cytotoxic” value is on record?
Answer: -5.85%

Question: For `Cc1cn([C@H]2C=C[C@@H](CO)O2)c(=O)[nH]c1=O`, which outcome is on record?
Answer: inactive

Question: Which “activity change, negative = cytotoxic” value does the source give for `Cn1c(=O)c2[nH]cnc2n(C)c1=O` here?
Answer: -14.7%

Question: For `Clc1ccc(C(c2ccccc2Cl)C(Cl)Cl)cc1` (configuration not stated), which “activity change, negative = cytotoxic” value is on record?
Answer: -4.08%

Question: Which “activity change, negative = cytotoxic” value does the source give for `CCC1(c2ccccc2)C(=O)NCNC1=O` here?
Answer: -9.8%

Question: With `NS(=O)(=O)c1cc2c(cc1Cl)NCNS2(=O)=O` as the compound, how does the “activity change, negative = cytotoxic” value read?
Answer: -15.8%

Question: For `Cc1ccc(-c2cc(C(F)(F)F)nn2-c2ccc(S(N)(=O)=O)cc2)cc1`, which “activity change, negative = cytotoxic” value is on record?
Answer: -12.6%

Question: Which “activity change, negative = cytotoxic” value does the source give for `CC(C)NCC(O)c1ccc(O)c(O)c1` (configuration not stated) here?
Answer: -37.4%

Question: For `Cn1c(=O)c2c(ncn2C)n(C)c1=O`, which “activity change, negative = cytotoxic” value is on record?
Answer: -14.1%

Question: For `NCCS(=O)(=O)O`, which “activity change, negative = cytotoxic” value is on record?
Answer: 1.72%

Question: For `O=c1[nH]cc(F)c(=O)[nH]1`, which “activity change, negative = cytotoxic” value is on record?
Answer: -21.6%
